# Screens as filed in PubChem.
# Tau fibril ThT: qHTS for Inhibitors of Tau Fibril Formation, Thioflavin T Binding; recombinant tau K18 P301L, heparin-induced fibrillization, ThT fluorescence; Potency, µM (highest dose often 57.4 µM), inactives show top-dose activity, negative = inhibition, usual class: inhibitors; 270,000 compounds, 2.1% hits; further: potency means the concentration at half of the fitted maximal effect; nearly all actives have a fitted effect of over 55% in size
# Target sequence (P10636 561-689 P618L limits assumed): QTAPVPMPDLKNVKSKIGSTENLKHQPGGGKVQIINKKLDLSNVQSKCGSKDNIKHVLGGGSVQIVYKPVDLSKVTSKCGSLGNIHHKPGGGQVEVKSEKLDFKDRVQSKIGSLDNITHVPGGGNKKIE
#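 Tau K18 P301L fragment (15 uM unlabeled plus 0.24 uM Alexa 594-labeled) in 100 mM sodium acetate pH 7 with compound, fibrillization induced by 20 uM heparin for 6 hr at 37 C. Thioflavin T (30 uM) added, fluorescence read after 1 hr (ex 450, em 510 nm).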
# Tau fibril FP: qHTS for Inhibitors of Tau Fibril Formation, Fluorescence Polarization; Microtubule-associated protein tau (Homo sapiens), P10636; K18 P301L tau heparin fibrillization, Alexa594 FP, 6 h; Potency, µM (titrated, usually from 57.7 µM), inactives show at the highest dose activity, negative = inhibition, actives largely listed as inhibitors; 280,000 compounds, 0.39% hits; further: potency means the concentration at half of the fitted maximal effect; nearly all actives have a fitted effect of over 55% in size
#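 K18 P301L tau (15 uM unlabeled/0.24 uM Alexa 594-labeled, final) + compound + heparin 20 uM final; 100 mM NaOAc pH 7; 6 hr 37 C; ThT 30 uM final added, 1 hr RT; FP ex 555/em 632 nm.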
# G9a inh: qHTS Assay for Inhibitors of Histone Lysine Methyltransferase G9a; Histone-lysine N-methyltransferase EHMT2 (Homo sapiens), Q96KQ7; G9a H3K9 monomethylation, AlphaScreen, 2 h; Potency, µM (doses to about 102 µM), for inactives: top-dose activity, negative = inhibition, most hits filed as inhibitors; 350,000 compounds, 8.8% hits; AID 504332, 2011; further: potency means the concentration at half of the fitted maximal effect; nearly all actives have a fitted effect of over 75% in size
# Target sequence (Q96KQ7 913-1193 limits assumed): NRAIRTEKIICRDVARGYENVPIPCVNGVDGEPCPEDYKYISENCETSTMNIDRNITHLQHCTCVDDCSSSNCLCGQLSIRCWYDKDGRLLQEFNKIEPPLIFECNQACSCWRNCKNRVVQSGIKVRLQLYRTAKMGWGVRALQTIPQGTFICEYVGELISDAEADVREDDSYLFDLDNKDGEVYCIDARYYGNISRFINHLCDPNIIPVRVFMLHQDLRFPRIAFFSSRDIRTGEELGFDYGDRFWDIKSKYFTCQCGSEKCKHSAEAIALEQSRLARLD
#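 Enzyme 20 nM + cpd, 15 min RT; add b-H3K9 pep 500 nM / SAM 20 uM; 2 h RT; anti-H3K9me1 Ab 0.5 ug/mL + SA donor / anti-rabbit acceptor beads 20 ug/mL each, 10 min; AlphaScreen read.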
# Coupling enz: qHTS Assay for Inhibitors of Fructose-1,6-bisphosphate Aldolase from Giardia Lamblia: Coupling assay counterscreen; coupling enzyme system counterscreen, AmpLite Red fluorescence; activity change, negative = inhibition, % at 58.2 µM, hits read low; 290,000 compounds, 0.67% hits; AID 2472, 2010; in the data active means activity change below about -30%
#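 Compounds tested against the coupling enzymes alone at 57.5 uM final; readout was AmpLite Red fluorescence (525/598 nm) after 20 min at RT.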
# Tau fluor counter: Counterscreen qHTS for Inhibitors of Tau Fibril Formation, Fluorescence Polarization; 280,000 compounds, 0.93% hits; tau K18 P301L (four-repeat tau fragment) Alexa594 fluorescence, heparin fibrillization; Potency, µM (series often up to 57.7 µM), for inactives: at the top dose activity change, negative = decrease; further: potency means the concentration at half of the fitted maximal effect; nearly all actives have a fitted effect of over 55% in size
#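 Human K18 P301L tau (15 uM unlabeled plus 0.24 uM Alexa 594-labeled, final) in 100 mM sodium acetate pH 7 was mixed with compound and 20 uM heparin and incubated 6 hr at 37 C.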
# Sfp inh: qHTS Assay for Inhibitors of Bacillus subtilis Sfp phosphopantetheinyl transferase (PPTase); Biochemical Sfp PPTase activity, qHTS; Potency, µM, without a hit: largest response in the series, negative = inhibition, most hits filed as inhibitors; 310,000 compounds, 3.5% hits;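 further: the enzyme is Sfp with the accession as filed and its product quenches rhodamine fluorescence; potency means the concentration at half of the fitted maximal effect; 0% = enzyme reaction without inhibitor and -100% = no enzyme wells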
#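 After 15 min at room temperature with compound, 15 nM Sfp received 5 uM rhodamine-CoA plus 12.5 uM BHQ-2-ybbR (50 mM Hepes pH 7.6, 10 mM MgCl2). Rate came from the fluorescence difference over 30 min, ex 525/em 598 nm.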
# Starred values were filed as active, the others as inactive; u = inconclusive; x = no result given; ! = not confirmed by another sample; [ ] = dose if it differs, or a comment. Sampled rows, rich in hits. Any-hit rate of the full collection: about 11%. Unless noted, the call rests on the fitted dose curve; in most records, active means well fitted curve in the direction sought with a large enough effect; inconclusive means small, poorly fitted or top-dose-only effect, or another doubt; inactive means no such curve, though single readings can be large; an effect the other way counts as inactive or inconclusive. Unless noted, on the % scale 0 is the no-effect control and ±100 the full control effect.
SMILES,Tau fibril ThT,Tau fibril FP,G9a inh,Coupling enz,Tau fluor counter,Sfp inh
C[C@]12CC[C@@H]3c4ccc(O)cc4CC[C@H]3[C@@H]1C[C@H](O)C2O (some centres undefined),x,x,2%[59 µM],x,x,2%
COc1ccc(/C=C/C(=O)OCC(=O)Nc2ccc3[nH]c(=O)[nH]c3c2)cc1OC,x,x,-50%,x,x,x
Cc1cc(NC(=S)N(CCN2CCCCC2)Cc2ccco2)ccc1Cl,7%,2%,40µM*,-5,-1%,-70%
COC(=O)C1=C(C)Nc2ccc(C)cc2S1,u,3%,40µM*,6,-29%,u
COC(=O)C1=C[C@@H](C(=O)OC)[C@@H]2C3=C(C(=O)[C@@]2(C)NC(=O)c2ccccc2)[C@H](C)[C@@H]2C(=O)N(Cc4ccccc4)C(=O)[C@@H]2[C@@H]3C1,x,x,x,2,x,7%
COc1ccc(NC(=O)c2ccc(NC3=NC4CS(=O)(=O)CC4S3)cc2)cc1 (centres undefined),x,x,7%,1,x,5%
COCC(=O)Nc1ccc(Nc2ccccc2)cc1,u,-3%,u,-1,u,71µM*
CCCc1nc2oc3cc(OC)ccc3c(=O)c2c(=O)n1Cc1ccco1,u,0%,-20%[59 µM],-2,1%,32µM*
CCc1ccc2occ(CC(=O)Nc3c(C(=O)Nc4ccc(OC)cc4)oc4ccccc34)c2c1,-1%,u,-1%[59 µM],x,u,x
O=C(Cn1nc(-c2ccccc2)nc(Cc2ccccc2)c1=O)Nc1ccc(Cl)cc1,9%,-9%,9%[59 µM],x,3%,x
CSc1nnc(C(C)(C)C)c(=O)n1/N=C/c1c(O)ccc2ccccc12,-5%,-6%,u,-10,-13%,22%
O=C(NCC1CCN(Cc2ccccc2Cl)CC1)Nc1ccccc1F,x,x,39%,-1,x,5%
Cc1ccc(C(=O)N2CCCCCC2)cc1S(=O)(=O)Nc1ccccc1,x,x,x,x,x,5%
CCCC(=O)N(Cc1cc(=O)[nH]c2ccccc12)c1cccc(C)c1,x,x,28µM*,3,x,-15%
CC(=O)c1cccc(NC(=O)CN2C(=O)CCc3cc(S(=O)(=O)N4CCCCC4)ccc32)c1,5%,-11%,0%[59 µM],x,-12%,x
COc1cc(OC)cc(C(=O)NCCSc2c[nH]c3ccccc23)c1,x,12%,45µM*,-4,u,7%
CCOc1ccc(C(=O)NC(C(=O)NCc2cccnc2)C(C)C)cc1 (centres undefined),x,x,-5%,0,x,-6%
CCCCOCCCNC(=O)c1cccc(OC)c1,2%,u,7%[59 µM],2,3%,6%
Cc1ccc(-c2cc(-c3ccco3)c3c(N)c(C(=O)NN)oc3n2)cc1,10µM*,-2%,x,-2,u,u
Cc1ccc(C)n1-n1cnc2scc(-c3cccs3)c2c1=O,-8%,6%,13%[12.7 µM],1,-2%,-7%
CCCCn1c(SCc2ccccc2C)nc2ccsc2c1=O,u,-9%,65%[59 µM],x,-15%,x
COc1ccccc1NC(=O)C1CCCN(c2nnc(C)c3c(C)n(-c4ccccc4)nc23)C1 (centres undefined),-10%,6%,u,x,3%,x
O=C(c1ccco1)N1CCN(Cc2ccc(Br)cc2)CC1,x,x,15%[2.33 µM],0,x,4%
NSc1nc(N)c2nc(-c3ccccc3)c(-c3ccccc3)nc2n1,16µM*,u,6.3µM*,3,-19%,-17%
CCOc1ccc2[nH]c(=O)c(C(c3nnnn3Cc3ccco3)N3CCN(C)CC3)cc2c1 (centres undefined),14µM*,u,x,-67*,-19%,13%
SMILES,Tau fibril ThT,Tau fibril FP,G9a inh,Coupling enz,Tau fluor counter,Sfp inh
N#C/C(=N\Nc1ccc(S(=O)(=O)N2CCCCC2)cc1)C(N)=S,13µM*,-5%,u,3,-13%,u
Cc1cc(C(=O)Nc2nc(C)c(C(=O)N(C)C)s2)ccc1[N+](=O)[O-],-10%,12%,-4%[59 µM],1,-2%,-2%
CS(=O)(=O)N(CC(=O)N1CCCC1)c1ccc(Cl)cc1,x,x,-5%,2,x,7%
CC1(C)C2CCC(C2)C1(C)NC(=O)CN1CCN(Cc2ccccc2)CC1 (centres undefined),-7%,5%,5.6µM*,0,4%,u
Cc1nnc(SCc2ccc(Cl)cc2)c2cc3occc3n12,u,u,10µM*,x,-25%,x
CCc1ccc(C(=O)CSc2ncn[nH]2)cc1,-8%,-5%,8.9µM*,4,-3%,71µM*
O=C(CN1C(=O)c2cccc3cccc1c23)Nc1ccccc1Br,-2%,-15%,-2%[59 µM],x,-7%,x
O=c1[nH]c2cc3c(cc2cc1CN(Cc1nnnn1CC1CCCO1)C1CCCC1)OCO3 (centres undefined),u,-8%,13µM*,2,-16%,0%
COC(=O)c1ccc2c(=O)n(CCCCCC(=O)N3CCN(c4cc(C)ccc4C)CC3)c(=O)[nH]c2c1,-18%,2%,-15%[59 µM],x,-11%,x
CC(=O)N1CCN(c2ccc(NC(=O)c3ccc([N+](=O)[O-])o3)cc2Cl)CC1,x,x,9%[59 µM],-11,x,13%
C=CCn1c(=O)c2ccccc2n2c(SCc3nc4ccccc4s3)nnc12,-23%,-1%,13µM*,1,-12%,19%
CCOC(=O)c1sc(S(C)(=O)=O)c2c1CCc1conc1-2,u,3%,56µM*,1,-21%,-17%
N#CC1=C(c2ccc(-c3ccccc3)cc2)COC1=O,u,0%,11µM*,0,-8%,17%
CCOc1ccc(-c2ccc(/C=C3/C(=N)N4C(C)=CSC4=NC3=O)o2)c([N+](=O)[O-])c1,3.2µM*,14%,u,9,u,-25%
COc1ccc(NC(=O)c2c(NCc3cccs3)sc3c2CCCC3)cc1,u,-10%,14µM*,x,u,x
CCOC(=O)C(=O)Nc1nc(-c2ccc3c(c2)CCN3C(=O)C2CC2)c(C)s1,x,x,50µM*,1,x,-9%
CCN(CC)CCCN=C1N[C@@H](c2ccccc2)C(C(=O)OC)=C(C)N1CC,x,x,40µM*!,-5,x,-5%
COC(=O)C1=C(C(=O)OC)[C@@H]2N(Cc3ccccc3)c3ccccc3[C@@]23C[C@@H](C(=O)OC)N(S(=O)(=O)c2ccc([N+](=O)[O-])cc2)C3=N1,2%[11.5 µM],u,x,-2,-7%[11.6 µM],-3%
